Our source for the Potency values is PubChem BioAssay (NCATS).

Records with an inconclusive call do not appear. A call without a number means that no potency is given here. Active and inactive are the calls of the source. Calls come from the whole dose curve; as a rule, active = well fitted cell-killing curve with a large enough effect; inconclusive = small, poorly fitted or top-dose-only effect, or effect the other way; inactive = flat fitted curve, though single readings scatter.
Potency is the fitted concentration of half-maximal effect.

The first experiment deals with C33A. In words: Primary qHTS to identify gynecologic anti-cancer compounds using libraries of approved drugs and bioactive compounds (AID 1345084). Note: nearly all actives have a fitted effect of over 55% in size. The settings on record: Gynecologic cancer cell panel viability, ATPlite luminescence, 48 h; series mostly up to 57.5 µM. The method, boiled down:
(§1)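 In this quantitative HTS, cell killing is estimated from loss of ATP-dependent luciferase light. Cells see five compound concentrations over a 48 h exposure.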
Take `CC(=O)OC[C@]12[C@H](OC(C)=O)C(=O)[C@@H]3[C@@H](O)[C@@]14O[C@@]3(C)COC(=O)c1cccnc1[C@@H](C)[C@H](C)C(=O)O[C@@H]([C@H](OC(C)=O)[C@@H]2OC(C)=O)[C@]4(C)O`: the Potency result was “inactive”. The same measure, in the same setting: in the case of `Cc1c(N[C@@H](c2nnc(-c3ccc(C#N)cc3)o2)[C@H](C)O)ccc(C#N)c1Cl` it was “inactive”. The same measure, in the same setting: the value for `COc1ccc2c(c1)c(CCN(C)C)cn2S(=O)(=O)c1ccccc1` was “inactive”.

The test system of the next experiment is CAOV3. Described as above. Particulars: Gynecologic cancer cell panel viability, ATPlite luminescence, 48 h; series mostly up to 57.5 µM. In short, it runs like this:
as §1
Background: Cellular ATP, detected with luciferase, serves as a proxy for viable cell number.
With `CN(C)[C@@H]1C(=O)C(C(N)=O)=C(O)[C@@]2(O)C(=O)C3=C(O)c4c(O)ccc(Cl)c4[C@@](C)(O)C3C[C@@H]12` (some centres undefined), the Potency entry is “inactive”. Same read-out and setting: the value for `CC(C)[C@H](NC(=O)c1nn(Cc2ccc(F)cc2)c2ccccc12)C(N)=O` was “inactive”; that for `COC1CCCC(C)OC(=O)Cc2cc(O)cc(O)c2C(=O)C1` (centres undefined) was “inactive”; that for `CN1CCCCC1Cn1cc(C(=O)c2cc([N+](=O)[O-])ccc2I)c2ccccc21` (centres undefined) was “inactive”.

`CC12CCC3C(C1)c1c(cc(O)c(C(=O)c4ccccc4)c1OC3(C)C)O2` (centres undefined): the Potency result is “inactive”. On to `CN1C(=O)[C@@H](Cc2c[nH]c3ccccc23)N=C(c2ccccc2F)c2ccccc21`, for which the Potency entry was “inactive”. Same read-out and setting: in the case of `C#C[C@]1(O)CC[C@H]2[C@@H]3CC[C@H]4Cc5nc6nc7ccccc7n6cc5C[C@]4(C)[C@H]3CC[C@@]21C` it was “inactive”; in that of `CC(C)[C@H]1OC(=O)[C@H](Cc2ccccc2)N(C)C(=O)[C@@H](C(C)C)OC(=O)[C@H](Cc2ccccc2)N(C)C(=O)[C@@H](C(C)C)OC(=O)[C@H](Cc2ccccc2)N(C)C1=O`, “inactive”; in that of `CCC1C2CC3C4N(C)c5ccccc5C45CC(C2C5O)N3C1O` (centres undefined), “inactive”. Same read-out and setting: in the case of `CCCCCCC1C(=O)O[C@H](C)[C@H](NC(=O)c2cccc(NC=O)c2O)C(=O)O[C@@H](C)[C@@H]1OC(=O)CC(C)C` (some centres undefined) it was 3160 nM (active); in that of `C=C(C)C(=O)O[C@H]1[C@@H]2[C@H](C)C(=O)O[C@@H]2C[C@@H](C)[C@@H]2C=CC(=O)[C@]21C`, 10000 nM (active); in that of `CCN1C[C@]2(COC)CC[C@H](O)[C@@]34C5C[C@@H]6[C@@H](OC)C[C@@](OC(C)=O)(C5[C@@H]6OC(C)=O)[C@H]([C@H](OC)C23)[C@@H]14` (some centres undefined), “inactive”.

Consider `C[C@]12CC[C@H](O)C[C@@]1(O)CC[C@@H]1[C@@H]2CC[C@]2(C)[C@@H](c3ccc(=O)oc3)CC[C@]12O`, for which the Potency entry was “inactive”. As for `CN1C(=O)N(c2ccc(C#N)c(C(F)(F)F)c2)C(=O)[C@@]1(CO)c1ccccc1`, the Potency entry is “inactive”. Still for that read-out and setting: the value for `CC(=O)O[C@H]1C[C@]2(O)[C@@H]3CC[C@@H]4C[C@@H](O)CC[C@]4(C)[C@H]3CC[C@]2(C)[C@H]1c1ccc(=O)oc1` was 158 nM (active); that for `CCCCCn1cc(C(=O)Oc2cccc3cccnc23)c2ccccc21` was “inactive”. Same read-out and setting: in the case of `CN=C(NS(=O)(=O)c1ccc(Cl)cc1)N1C[C@H](c2ccccc2)C(c2ccc(Cl)cc2)=N1` it was “inactive”; in that of `C=C(C)[C@@]12O[C@@H]1[C@@]1(C)C(=CC2=O)CC[C@@H](OC(C)=O)[C@@H]1C`, “inactive”; in that of `CN(Cc1cccc(-c2ccncc2)c1)C(=O)Oc1ccc(-c2ccc(C(N)=O)cc2)cc1`, “inactive”. On the same count and under the same terms, the value for `CC1=CC2OC3CC(O)[C@](C)([C@@]2(C)C(O)C1=O)[C@]31CO1` (some centres undefined) was “inactive”; that for `CN(C(=O)C(c1ccccc1)c1ccccc1)[C@H](CN1CC[C@H](O)C1)c1ccccc1` was “inactive”; that for `COC(=O)C12C(=O)C(C)(O)C(=O)C1(C)C(C)=CC1C34CCC(OC3=O)C(C)(C)C4CCC12C` (centres undefined) was “inactive”. Turning to `CCOc1ccc(Oc2ccc(OCc3cc(F)ccc3F)cc2)c(N)c1`, the Potency entry was “inactive”.

In the case of `Cc1ccc2c(c1)[C@H]1CN(C)CC[C@H]1N2C(=O)CSc1nnnn1-c1ccc(Cl)cc1`, the Potency result is “inactive”.

Turning to `C=C1C2(C)CC3C(C)(O)C4=CC(=O)OC(C)(C)C4=CCC3(C)C13C(=O)OC(C)C3(O)C2=O` (centres undefined), the Potency entry was “inactive”. In the case of `CCCN(CCC)[C@@H]1CCc2ccc3[nH]c(C#N)cc3c2C1`, the Potency entry was “inactive”. With `c1ccc([C@@H]2C[C@H]2NC2CCNCC2)cc1`, the Potency result is “inactive”.

For the compound `CC(=O)OC[C@]12[C@H](OC(C)=O)C(=O)[C@@H]3[C@@H](O)[C@@]14O[C@@]3(C)COC(=O)c1cccnc1[C@@H](C)[C@H](C)C(=O)O[C@@H]([C@H](OC(C)=O)[C@@H]2OC(C)=O)[C@]4(C)O`, the Potency result was “inactive”. As to `Cc1c(N[C@@H](c2nnc(-c3ccc(C#N)cc3)o2)[C@H](C)O)ccc(C#N)c1Cl`, the Potency entry was “inactive”. In the case of `COc1ccc2c(c1)c(CCN(C)C)cn2S(=O)(=O)c1ccccc1`, the Potency entry is “inactive”.

The test system of a further experiment is CASKI. The description is as above. Particulars: Gynecologic cancer cell panel viability, ATPlite luminescence, 48 h; series mostly up to 57.5 µM. The method, boiled down:
as §1
Regarding `CN(C)[C@@H]1C(=O)C(C(N)=O)=C(O)[C@@]2(O)C(=O)C3=C(O)c4c(O)ccc(Cl)c4[C@@](C)(O)C3C[C@@H]12` (some centres undefined), the Potency result is “inactive”. Still for that read-out and setting: in the case of `CC(C)[C@H](NC(=O)c1nn(Cc2ccc(F)cc2)c2ccccc12)C(N)=O` it was “inactive”.

For the compound `COC1CCCC(C)OC(=O)Cc2cc(O)cc(O)c2C(=O)C1` (centres undefined), the Potency result was “inactive”. On the same count and under the same terms, in the case of `CN1CCCCC1Cn1cc(C(=O)c2cc([N+](=O)[O-])ccc2I)c2ccccc21` (centres undefined) it was “inactive”; in that of `CC12CCC3C(C1)c1c(cc(O)c(C(=O)c4ccccc4)c1OC3(C)C)O2` (centres undefined), “inactive”. On the same count and under the same terms, in the case of `CN1C(=O)[C@@H](Cc2c[nH]c3ccccc23)N=C(c2ccccc2F)c2ccccc21` it was “inactive”. Still for that read-out and setting: in the case of `C#C[C@]1(O)CC[C@H]2[C@@H]3CC[C@H]4Cc5nc6nc7ccccc7n6cc5C[C@]4(C)[C@H]3CC[C@@]21C` it was “inactive”; in that of `CC(C)[C@H]1OC(=O)[C@H](Cc2ccccc2)N(C)C(=O)[C@@H](C(C)C)OC(=O)[C@H](Cc2ccccc2)N(C)C(=O)[C@@H](C(C)C)OC(=O)[C@H](Cc2ccccc2)N(C)C1=O`, “inactive”. In the case of `CCC1C2CC3C4N(C)c5ccccc5C45CC(C2C5O)N3C1O` (centres undefined), the Potency entry was “inactive”.

`CCCCCCC1C(=O)O[C@H](C)[C@H](NC(=O)c2cccc(NC=O)c2O)C(=O)O[C@@H](C)[C@@H]1OC(=O)CC(C)C` (some centres undefined): the Potency was 1000 nM (active). On the same count and under the same terms, the value for `C[C@@H]1O[C@@H](OC2CCC3(C=O)C(CCC4C3CCC3(C)C(C5=CC(=O)OC5)C(O)CC43O)C2)[C@H](O)[C@H](O)[C@H]1O[C@@H]1O[C@H](CO)[C@@H](O)[C@H](O)[C@H]1O` (some centres undefined) was “inactive”; that for `CCN1C[C@]2(COC)CC[C@H](O)[C@@]34C5C[C@@H]6[C@@H](OC)C[C@@](OC(C)=O)(C5[C@@H]6OC(C)=O)[C@H]([C@H](OC)C23)[C@@H]14` (some centres undefined) was “inactive”. Regarding `C[C@]12CC[C@H](O)C[C@@]1(O)CC[C@@H]1[C@@H]2CC[C@]2(C)[C@@H](c3ccc(=O)oc3)CC[C@]12O`, the Potency result is “inactive”.

Take `CN1C(=O)N(c2ccc(C#N)c(C(F)(F)F)c2)C(=O)[C@@]1(CO)c1ccccc1`: the Potency entry is “inactive”. The same measure, in the same setting: in the case of `CC(=O)O[C@H]1C[C@]2(O)[C@@H]3CC[C@@H]4C[C@@H](O)CC[C@]4(C)[C@H]3CC[C@]2(C)[C@H]1c1ccc(=O)oc1` it was 398 nM (active).

Turning to `CCCCCn1cc(C(=O)Oc2cccc3cccnc23)c2ccccc21`, the Potency entry is “inactive”. Turning to `CN=C(NS(=O)(=O)c1ccc(Cl)cc1)N1C[C@H](c2ccccc2)C(c2ccc(Cl)cc2)=N1`, the Potency entry is “inactive”. Same read-out and setting: in the case of `C=C(C)[C@@]12O[C@@H]1[C@@]1(C)C(=CC2=O)CC[C@@H](OC(C)=O)[C@@H]1C` it was “inactive”; in that of `CN(Cc1cccc(-c2ccncc2)c1)C(=O)Oc1ccc(-c2ccc(C(N)=O)cc2)cc1`, “inactive”; in that of `CN(C(=O)C(c1ccccc1)c1ccccc1)[C@H](CN1CC[C@H](O)C1)c1ccccc1`, “inactive”. Same read-out and setting: in the case of `COC(=O)C12C(=O)C(C)(O)C(=O)C1(C)C(C)=CC1C34CCC(OC3=O)C(C)(C)C4CCC12C` (centres undefined) it was “inactive”; in that of `CCOc1ccc(Oc2ccc(OCc3cc(F)ccc3F)cc2)c(N)c1`, “inactive”. On to `Cc1ccc2c(c1)[C@H]1CN(C)CC[C@H]1N2C(=O)CSc1nnnn1-c1ccc(Cl)cc1`, for which the Potency entry is “inactive”.

Consider `C=C1C2(C)CC3C(C)(O)C4=CC(=O)OC(C)(C)C4=CCC3(C)C13C(=O)OC(C)C3(O)C2=O` (centres undefined), for which the Potency entry was “inactive”.

Turning to `CCCN(CCC)[C@@H]1CCc2ccc3[nH]c(C#N)cc3c2C1`, the Potency result is “inactive”. On the same count and under the same terms, in the case of `C[C@]12CC[C@H](O)C[C@@H]1CC[C@@H]1[C@@H]2CC[C@]2(C)[C@@H](C3=CC(=O)OC3)CC[C@]12O` it was “inactive”; in that of `CC1=CC(=O)[C@@H](O)[C@@]2(C)C1C[C@H]1OC(=O)[C@H](O)[C@@]3(O)[C@@H](C)[C@@H](O)[C@H](O)C2[C@@]13C` (some centres undefined), “inactive”.

For `c1ccc([C@@H]2C[C@H]2NC2CCNCC2)cc1`, the Potency result is “inactive”. Still for that read-out and setting: in the case of `CC(=O)OC[C@]12[C@H](OC(C)=O)C(=O)[C@@H]3[C@@H](O)[C@@]14O[C@@]3(C)COC(=O)c1cccnc1[C@@H](C)[C@H](C)C(=O)O[C@@H]([C@H](OC(C)=O)[C@@H]2OC(C)=O)[C@]4(C)O` it was “inactive”. Still for that read-out and setting: the value for `Cc1c(N[C@@H](c2nnc(-c3ccc(C#N)cc3)o2)[C@H](C)O)ccc(C#N)c1Cl` was “inactive”; that for `COc1ccc2c(c1)c(CCN(C)C)cn2S(=O)(=O)c1ccccc1` was “inactive”.
